# The OligoGym collection
# Assays:
# Test in all cases: pooled miR-30 sensor sort-seq; sequence = guide strand
# Conditions in all cases: shRNA
# COL4A3BP = molecular target: COL4A3BP
# COMMD1 = molecular target: COMMD1
# COMMD10 = molecular target: COMMD10
# COMMD8 = molecular target: COMMD8
# Also: reference of the scale not given here.
sequence,measurement,setting,value
TTGTAGGAAAGTCATCTTCATC,sensor-assay potency score (higher = more potent),COL4A3BP,-1.71
TTGCATAGAATGTTGTCCCTGC,sensor-assay potency score (higher = more potent),COL4A3BP,0.716
TTTGTCTTGTGGCTCTTCCAGA,sensor-assay potency score (higher = more potent),COMMD1,-0.37
TTAACAATGATCTCTATTGGTT,sensor-assay potency score (higher = more potent),COMMD10,-0.722
TTGATTTCATCTTTCCTACTTT,sensor-assay potency score (higher = more potent),COMMD8,-0.353
TTGTATAGTCTCTAGCTTGTTA,sensor-assay potency score (higher = more potent),COMMD10,0.109
